Compound activity: PubChem BioAssay, National Center for Advancing Translational Sciences (NCATS)
L3MBTL1 inh-1 – inhibitors of human L3MBTL1; AlphaScreen L3MBTL1–H3K9me1 peptide binding; Q9Y468; 0.66% of 230,000 active; Potency, µM (doses to about 57.1 µM), without a hit: at the highest dose activity, negative = inhibition, hits mostly inhibitors; also: % is scaled to controls: 0 for no effect and ±100 for the full control effect; nearly all actives have a fitted effect of over 60% in size
Target sequence (Q9Y468 whole entry, looked up): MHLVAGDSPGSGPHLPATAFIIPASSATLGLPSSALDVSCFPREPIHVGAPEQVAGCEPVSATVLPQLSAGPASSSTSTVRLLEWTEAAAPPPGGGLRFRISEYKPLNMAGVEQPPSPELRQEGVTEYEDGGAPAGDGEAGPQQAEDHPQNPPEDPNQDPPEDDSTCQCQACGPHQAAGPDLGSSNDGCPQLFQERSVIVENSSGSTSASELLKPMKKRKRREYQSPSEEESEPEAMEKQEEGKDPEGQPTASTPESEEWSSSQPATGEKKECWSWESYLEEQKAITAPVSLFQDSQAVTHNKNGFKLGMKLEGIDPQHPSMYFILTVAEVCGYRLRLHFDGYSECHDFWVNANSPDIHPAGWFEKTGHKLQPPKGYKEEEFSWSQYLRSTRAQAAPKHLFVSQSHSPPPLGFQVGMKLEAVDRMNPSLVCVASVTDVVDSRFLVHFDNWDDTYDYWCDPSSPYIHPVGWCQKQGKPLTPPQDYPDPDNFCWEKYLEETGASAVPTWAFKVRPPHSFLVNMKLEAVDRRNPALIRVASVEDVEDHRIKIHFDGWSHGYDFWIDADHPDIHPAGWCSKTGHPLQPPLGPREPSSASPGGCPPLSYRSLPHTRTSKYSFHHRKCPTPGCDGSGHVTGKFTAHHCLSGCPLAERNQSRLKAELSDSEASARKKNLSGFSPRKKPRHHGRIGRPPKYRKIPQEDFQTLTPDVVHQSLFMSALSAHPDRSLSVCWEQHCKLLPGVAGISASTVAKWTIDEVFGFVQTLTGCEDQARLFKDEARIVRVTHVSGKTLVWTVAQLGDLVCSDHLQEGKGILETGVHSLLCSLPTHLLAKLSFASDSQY
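L3MBTL1 50 nM + b-AHA-H3(1-15)K9me1 75 nM, 30 min RT; compound added, 30 min RT; streptavidin donor/Ni-chelate acceptor beads 10 ug/mL each final, 30 min RT dark; AlphaScreen read.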
Sfp PPTase inh – inhibitors of Bacillus subtilis Sfp phosphopantetheinyl transferase. Q9F4F7. Biochemical Sfp PPTase activity, qHTS. AID 1490. Potency, µM, for inactives: largest response in the series, negative = inhibition, most hits filed as inhibitors. 3.5% of 310,000 active;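 also: the enzyme is Sfp with the accession as filed and its product quenches rhodamine fluorescence; 0% = enzyme reaction without inhibitor and -100% = no enzyme wells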
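Compounds were incubated with enzyme (final 15 nM) for 15 min at room temperature before substrate addition started the reaction. Fluorescence at 525 nm excitation, 598 nm emission was recorded immediately and after 30 minutes.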
BAZ2B block – blocks human BAZ2B; Q9UIF8; AlphaScreen BAZ2B-H3K14Ac peptide displacement; Potency, µM (highest dose often 114 µM), for inactives: top-dose activity change, negative = inhibition, hits mostly inhibitors; 4.4% of 360,000 active; AID 504333; also: % is scaled to controls: 0 for no effect and ±100 for the full control effect; nearly all actives have a fitted effect of over 60% in size
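AlphaScreen displacement of biotin-H3(5-23)K14Ac peptide (50 nM final) from BAZ2B (50 nM final) in PBS pH 7.4, 0.01% Tween-20; complex preformed 30 min RT, then compounds (top 110 uM) 30 min RT, beads 20 min dark.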
G9a inh – G9a (human) methyltransferase inhibition. Potency, µM (doses to about 102 µM), inactives show top-dose activity, negative = inhibition, usual class: inhibitors. G9a H3K9 monomethylation, AlphaScreen, 2 h. Q96KQ7. 8.8% of 350,000 active; also: % is scaled to controls: 0 for no effect and ±100 for the full control effect; nearly all actives have a fitted effect of over 75% in size
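G9a (20 nM) was preincubated 15 min with compound, then reacted 2 h at room temperature with 500 nM biotin-H3K9 peptide and 20 µM SAM. Monomethyl-H3K9 detected by AlphaScreen using anti-H3K9me1 antibody.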
JMJD2A Tudor – JMJD2A Tudor domain (human) inhibition; O75164; AlphaScreen JMJD2A-Tudor / H3K4me3 peptide binding; Potency, µM (series often up to 114 µM), inactives show at the highest dose activity change, negative = inhibition, most hits filed as inhibitors; 4.4% of 390,000 active; AID 504339; also: % is scaled to controls: 0 for no effect and ±100 for the full control effect; nearly all actives have a fitted effect of over 50% in size
HP1b binding inh – inhibitors of HP1-beta chromodomain binding to methylated histone tails | 0.56% of 390,000 active | Potency, µM (doses to about 114 µM), without a hit: at the top dose activity change, negative = inhibition, actives largely listed as inhibitors | P83916 | AlphaScreen HP1-beta / biotin-H3K9me3 peptide binding | AID 540317; also: nearly all actives have a fitted effect of over 70% in size
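HP1-beta protein (50 nM final) preincubated 30 min at room temperature with biotinylated H3(1-18)K9me3 peptide (50 nM) in PBS pH 7.4, 0.01% Tween-20, then compound added for 30 min. AlphaScreen streptavidin donor/nickel chelate acceptor beads (10 ug/mL final), 30 min dark, luminescence read.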
L3MBTL1 inh-2 – blocks human L3MBTL1 methyl-lysine binding. Potency, µM, hits mostly inhibitors. 91% of 500 active. L3MBTL1 methyl-lysine binding inhibition, biochemical qHTS. shares compounds with L3MBTL1 inh-1; also: nearly all actives have a fitted effect of over 70% in size
AlphaScreen ctr2 – counter-screen for L3MBTL1 inhibitors: AlphaScreen signal interference; AID 602224; 500 tested, under 10 active; AlphaScreen counterscreen, signal inhibition; shares compounds with L3MBTL1 inh-1; Potency, µM (series often up to 57.1 µM), inactives show top-dose activity change, negative = inhibition, most hits filed as inhibitors; also: 0% is about no effect
Starred values were filed as active, the others as inactive; ? = inconclusive; / = not tested or not shown; [ ] = remark or other dose. In the library only some 12% were active in any assay of this set; here they are far more common. Calls follow the shape of the dose curve; as a rule, active = well fitted curve in the direction sought with a large enough effect; inconclusive = small, poorly fitted or top-dose-only effect, or another doubt; inactive = no such curve, though single readings can be large; an effect the other way counts as inactive or inconclusive. Potency is read from the fitted curve at half-maximal effect.

SMILES | L3MBTL1 inh-1 | Sfp PPTase inh | BAZ2B block | G9a inh | JMJD2A Tudor | HP1b binding inh | L3MBTL1 inh-2 | AlphaScreen ctr2
COc1ccc2[nH]c(=O)cc(C(=O)O)c2c1 | 22µM* | 9% | 50µM* | 35µM* | ? | -7% | 3.4* | 0%
Cc1cc(C(=O)O)ccc1N/C=C1\CCCC(C)C1=O (stereo not drawn) | / | 16% | -37% | ? | -28% | -2% | / | /
Cc1cccc(-c2noc(CN(C(=O)COc3ccc(C(C)C)cc3)C(C)C)n2)c1 | / | / | 18% | 31%[59 µM] | 13% | 58% | / | /
COc1ccc(Nc2nc3c(C)cccn3c(=O)c2C=O)cc1 | / | 8% | 2% | 73% | -1% | 20% | / | /
Cc1ccc(/C=C2\SC(=S)N(C3CCS(=O)(=O)C3)C2=O)o1 (stereo not drawn) | 25µM* | 50µM* | 40µM* | / | ? | -36% | 21* | -4%
O=C(Nc1nc(-c2ccccn2)cs1)C1COc2ccccc2O1 (stereo not drawn) | 11µM* | 18% | 20µM* | -3%[59 µM] | 56µM* | 44% | 12* | -65%
O=C(COC(=O)c1cc2c(s1)CCC2)Nc1ccc(F)cc1 | 14µM* | 28% | 50µM* | ? | 14µM* | 40µM* | 5.3* | ?
Cc1ccc(-c2csc3ncn(CC#N)c(=O)c23)cc1C | 22µM* | 7% | 50µM* | ? | 50µM* | ? | 21* | 13%
Cc1cccc(CNc2cc(-c3ccc(C(=O)N(C)C)cc3)ncn2)c1 | / | -17% | / | / | / | / | / | /
O=C(CCS(=O)(=O)c1ccc(Br)cc1)Nc1cc(F)ccc1F | 28µM* | -5% | 45µM* | 50µM* | -19%[57.1 µM] | 32µM* | 27* | 10%
N#Cc1c(=O)c2nc(NCCCO)ncc2n2c(=O)c3ccccc3[nH]c12 | 10µM* | 0% | 13µM* | 45µM* | 56µM* | 28% | 6* | 45%
COc1ccc(N=Cc2c(O)c3ccccc3oc2=O)cc1 | 7% | 0% | 2% | ? | 1% | 27% | / | /
COc1ccc(C(=O)Nc2cccc(-c3cn4ccsc4n3)c2)cc1OC | / | / | -25% | -23%[59 µM] | -27% | 7%[57 µM] | / | /
O=C(O)c1ccc2c3c(cccc13)C(=O)N(c1ccccc1)C2=O | 13µM* | 5% | 56µM* | 20µM* | ? | ? | 2.7* | 4%
CC(=O)Nc1ccc2nc3c(=O)n(C)c(=O)n(C)c3nc2c1 | 25µM* | ? | ? | 40µM* | 79µM* | -9% | 24* | 5%
CCOc1ccc(-c2nnc(N)s2)cc1 | 9% | 8% | 8% | 12%[59 µM] | -9% | 21% | / | /
O=C(Nc1ccc(F)cc1F)c1noc2c1CCC2 | 32µM* | 2% | 56µM* | ? | 79µM* | ? | 6.7* | 6%
Oc1ccc(NC(=S)Nc2ccc(F)cc2)cc1 | -8% | -12% | -18% | 6%[59 µM] | -7% | 45% | / | /
CCc1ccc(CNc2nc3nc(C)c(Cc4ccccc4)c(=O)n3[nH]2)cc1 | / | / | -7% | ? | ? | -3% | / | /
Cc1cc(C)n(-c2nnc3c4ccccc4n(C)c3n2)n1 | 28µM* | 9% | 11µM* | 1% | 79µM* | 41% | ? | ?
COc1ccc(C(=O)CC(=O)c2ccc(F)cc2)cc1 | / | / | / | / | 6% | 103% | / | /
